Laboratory results reported in PubChem BioAssay (NCI).
The panel holds about 83,000 compounds, 20% with a hit somewhere; the sample as a whole holds those more often.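 Results are percent growth after 48 hours of single-concentration exposure. 100 means growth as in untreated cells, lower positive values show inhibition; negative values down to -100 show cell death.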 Activity calls are given as the source filed them. The calls were made as follows: active = growth percent below 10; inactive = the rest.

Assays:
Test in all cases: NCI-60 one-dose screen, 48 h (100 = growth as untreated, 0 = no growth, -100 = all killed)
Settings in all cases: 10 µM unless noted
[1] = test system: HCT-15 colon
[2] = test system: HT29 colon
[3] = test system: SNB-75 CNS
[4] = test system: SNB-19 CNS
[5] = test system: U251 CNS
[6] = test system: PC-3 prostate
[7] = test system: SK-MEL-5 melanoma
[8] = test system: UACC-62 melanoma
[9] = test system: LOX IMVI melanoma
[10] = test system: SK-MEL-28 melanoma
[11] = test system: SK-MEL-2 melanoma
[12] = test system: EKVX NSCLC
[13] = test system: SN12C renal
[14] = test system: UO-31 renal
[15] = test system: TK-10 renal
[16] = test system: ACHN renal
[17] = test system: CAKI-1 renal
[18] = test system: A498 renal
[19] = test system: CCRF-CEM leukemia
[20] = test system: MOLT-4 leukemia

Measured: growth

CSc1ccc2c3c(n(CCCn4ccnc4)c(=O)c2c1)-c1ccccc1C3=O
inactive: [1] 61.1% | [2] 27.1% | [3] 51.6% | [4] 33.2% | [5] 12.7% | [6] 45.6% | [7] 19.5% | [8] 19.8% | [10] 78.5% | [11] 97.1% | [12] 84.4% | [13] 45.1% | [14] 26.3% | [15] 83.1% | [16] 12.4% | [17] 24.6% | [18] 68.5% | [19] 15.6%
active: [9] 1.75% | [20] -3.86%

O=C(NC1CCC(Br)CC1)C1CCCC(S(=O)(=O)NC2CCCCC2)C1 (stereo not given)
inactive: [1] 18.8% [25 µM] | [2] 28.7% [25 µM] | [3] 27.4% [25 µM] | [4] 26.8% [25 µM] | [5] 18.5% [25 µM] | [9] 15.8% [25 µM] | [10] 24.7% [25 µM] | [11] 17.9% [25 µM] | [13] 22.2% [25 µM] | [15] 18.4% [25 µM] | [16] 15.9% [25 µM] | [17] 13.5% [25 µM] | [19] 18.3% [25 µM]
active: [6] 4.26% [25 µM] | [7] -68% [25 µM] | [8] 9.41% [25 µM] | [12] -19.3% [25 µM] | [14] 8.5% [25 µM] | [18] -5.7% [25 µM] | [20] 7.81% [25 µM]

CS(=O)(=O)Nc1cc(-c2ccc3ncnc(Nc4ccc(OCc5ccccn5)c(Cl)c4)c3c2)cnc1Cl
inactive: [1] 25.1% | [4] 24% | [6] 13.4% | [13] 20% | [16] 23.7% | [17] 29.2%
active: [2] -5.91% | [3] -10.8% | [5] -27.1% | [7] -80.8% | [8] 4.79% | [9] -19.6% | [10] 8.34% | [11] -65% | [12] 3.3% | [14] 0.194% | [15] -19.8% | [18] -61% | [19] -2.25% | [20] -29.5%

Nc1[nH]nc2nc(-c3ccccc3)n3c4ccccc4nc3c12
inactive: [1] 101% | [2] 104% | [3] 87.7% | [4] 106% | [5] 102% | [6] 95.2% | [7] 92.8% | [8] 88.7% | [9] 99.7% | [10] 117% | [11] 98.8% | [12] 78% | [13] 104% | [14] 83.2% | [15] 110% | [16] 89% | [17] 83.1% | [18] 89.2% | [19] 102% | [20] 97.9%

Cn1cc(-c2csc(-c3cn(C)c4ccccc34)n2)c2cnccc21
active: [1] -35.9% | [2] 4.26% | [5] -48.7% | [7] -76.2% | [9] -87.5% | [10] -92.9% | [14] -48.1% | [16] -61.4% | [17] -6.15% | [19] 0.781% | [20] 5.42%
inactive: [3] 104% | [4] 52.2% | [6] 54.8% | [8] 61.4% | [11] 107% | [12] 16.8% | [13] 67.8% | [15] 66.7% | [18] 85.2%

CN1c2ccccc2S(=O)(=O)n2c(SCC(=O)Nc3nc4ccc(F)cc4s3)nnc21
inactive: [1] 119% | [2] 119% | [3] 90.7% | [4] 107% | [5] 127% | [6] 87.8% | [7] 87.2% | [8] 96.5% | [9] 92.5% | [10] 127% | [11] 52.6% | [12] 102% | [13] 104% | [15] 130% | [16] 96.1% | [17] 97.3% | [18] 119% | [19] 31.1% | [20] 81.9%
active: [14] -65.7%

CCOC(=O)C/C(=N\Nc1cc(=O)[nH]c2ccc(OC)cc12)C(=O)OCC
active: [19] -47.5%
inactive: [1] 99.7% | [2] 110% | [3] 94.6% | [4] 100% | [5] 106% | [6] 89% | [7] 99.7% | [8] 90.4% | [9] 96.6% | [10] 99.6% | [11] 117% | [12] 100% | [13] 99.5% | [14] 78.1% | [15] 114% | [16] 98.8% | [17] 91.9% | [18] 106% | [20] 26.1%

Cc1cccc(-c2nc(C(C)C)sc2-c2ccnc(NCCCNS(=O)(=O)c3ccc(Cl)cc3)c2)c1
inactive: [1] 36.5% | [2] 16.9% | [3] 97.5% | [4] 89.6% | [5] 73% | [6] 50% | [7] 87.6% | [8] 96.4% | [9] 75% | [10] 90.6% | [11] 79% | [12] 78.4% | [13] 73% | [14] 75.3% | [15] 80.1% | [16] 75.6% | [17] 85% | [18] 79% | [19] 68.4% | [20] 52.3%

S=c1ccnc[nH]1
inactive: [1] 103% | [2] 110% | [3] 120% | [4] 102% | [5] 102% | [6] 100% | [7] 109% | [8] 102% | [9] 96.5% | [10] 144% | [11] 96.6% | [12] 118% | [13] 96.8% | [14] 82.5% | [15] 127% | [16] 99.4% | [17] 104% | [18] 112% | [19] 123% | [20] 107%

O=C(Nc1ncc(Cc2ccccc2)s1)c1sc2ccccc2c1Cl
inactive: [1] 26.5% | [2] 12.3% | [4] 52.6% | [5] 21.4% | [6] 27% | [8] 12.1% | [9] 46.9% | [10] 59.4% | [11] 20.8% | [12] 30.2% | [13] 39.5% | [14] 39% | [15] 38.8% | [16] 39.8% | [17] 29.5% | [18] 15.1% | [19] 18.8% | [20] 31.4%
active: [3] -1.11% | [7] 3.74%

O=C1/C(=C/c2c[nH]c(=O)[nH]c2=O)SC(=S)N1Cc1ccccc1
inactive: [1] 104% | [2] 101% | [3] 80.1% | [4] 95.2% | [5] 97.7% | [6] 98.9% | [7] 100% | [8] 91.5% | [9] 99.8% | [10] 103% | [11] 103% | [12] 74.6% | [13] 95.5% | [14] 75.8% | [15] 102% | [16] 102% | [17] 93.6% | [18] 99.9% | [19] 104% | [20] 103%

COC1C(O)CC(OC2CC(OC3CC(O[C@@H]4C(=O)c5c(cc6cc(OC7CC(OC8CC(O)C(O)C(C)O8)C(O)C(C)O7)c(C)c(O)c6c5O)CC4[C@H](OC)C(=O)C(C)=O)OC(C)C3O)OC(C)C2O)OC1C (stereo not given in full)
inactive: [4] 11.2% | [17] 16.9%
active: [1] -2.22% | [2] -19.8% | [3] -80.9% | [5] 1.19% | [6] -1.97% | [7] -40.4% | [8] -30.3% | [9] -2.05% | [10] -20.6% | [11] -41.9% | [12] 3.71% | [13] 7.44% | [14] -27.7% | [15] -8.69% | [16] 5.29% | [18] -44.1% | [19] 4.37% | [20] -6.83%

CCCCCc1ccc(S(=O)(=O)Nc2ccc3nc(N)oc3c2)cc1
active: [7] 4.66%
inactive: [1] 82.5% | [2] 89.4% | [3] 40.7% | [4] 66.3% | [5] 71.5% | [6] 57.2% | [8] 43.7% | [9] 36.3% | [10] 74.7% | [11] 101% | [12] 33.2% | [13] 58.8% | [14] 35.8% | [15] 84.6% | [16] 60.3% | [17] 51.1% | [18] 32.6% | [19] 51.8% | [20] 37.1%

Cc1ccccc1N1CCN(C(=S)c2ccccc2)CC1
inactive: [1] 98.8% | [2] 96.2% | [3] 84.7% | [4] 98.8% | [5] 93.4% | [6] 101% | [7] 96.8% | [8] 82.9% | [9] 92.3% | [10] 109% | [11] 85% | [12] 96.1% | [13] 96.6% | [14] 82.1% | [15] 108% | [16] 106% | [17] 75.3% | [18] 101% | [19] 114% | [20] 106%

O=C1OCC2=C1C(c1ccccc1)c1cc3c(cc1N2CCO)OCCO3 (stereo not given)
inactive: [4] 12.8% | [6] 17.3% | [8] 14.5% | [9] 34.6% | [10] 32.6% | [11] 57.3% | [12] 48.4% | [13] 35.1% | [14] 68.4% | [15] 63.5% | [16] 36.7% | [17] 51% | [19] 10.5% | [20] 21.4%
active: [1] 7.18% | [2] -35.9% | [3] -11.2% | [5] 7.86% | [7] 4.37% | [18] -21.2%
